SENP7 block = SENP7 protease inhibition; 1.5% of 330,000 active; inhibition, % at 5 µM; recombinant SENP7, Z-RLRGG-aminoluciferin luminescence, 40 min; AID 434973; Q9BQF6;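 active means inhibition above about 50% at the single test dose, limit read from the data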;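 further: plate controls were DMSO with enzyme for no effect and no enzyme buffer wells for full effect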
Target sequence (Q9BQF6 706-1050 limits assumed): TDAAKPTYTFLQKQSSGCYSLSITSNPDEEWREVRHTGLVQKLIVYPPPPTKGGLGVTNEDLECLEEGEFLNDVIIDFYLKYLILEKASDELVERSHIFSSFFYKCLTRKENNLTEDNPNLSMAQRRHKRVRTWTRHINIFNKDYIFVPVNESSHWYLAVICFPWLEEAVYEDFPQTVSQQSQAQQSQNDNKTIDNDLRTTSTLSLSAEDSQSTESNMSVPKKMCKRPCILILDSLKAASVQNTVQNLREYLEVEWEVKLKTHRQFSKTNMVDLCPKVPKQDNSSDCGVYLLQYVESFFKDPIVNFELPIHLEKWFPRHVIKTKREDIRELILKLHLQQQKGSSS
Platelet DG rel = platelet dense granule release activity; human platelet-rich plasma, SFLLRN dense granule ATP release, luminescence; 0.22% of 300,000 active; inhibition, %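 (compounds screened at 7.5 µM in platelet-rich plasma)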; AID 1663;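 active means mean replicate score, as percent of positive control, at or above 50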
SENP8 block-1 = inhibitors of human SENP8 protease. Q96LD8. recombinant SENP8, Nedd8 substrate fluorescence. inhibition, % at 20 µM. 0.64% of 360,000 active. AID 602440; in the data active means inhibition mostly above about 40%, no sharp cut-off; inactive means mostly below about 27%
Target sequence (Q96LD8 whole entry, looked up): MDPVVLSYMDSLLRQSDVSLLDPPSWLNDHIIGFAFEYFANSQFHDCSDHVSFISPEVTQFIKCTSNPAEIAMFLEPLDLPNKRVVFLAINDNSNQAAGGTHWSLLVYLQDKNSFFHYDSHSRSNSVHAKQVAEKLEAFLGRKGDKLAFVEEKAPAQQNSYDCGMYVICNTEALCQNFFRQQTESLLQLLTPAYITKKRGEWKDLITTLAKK
SENP6 inh = SENP6 protease inhibition. Q9GZR1. Recombinant SENP6 catalytic domain, aminoluciferin luminescence. inhibition, % at 10 µM. 1.8% of 330,000 active. AID 2599;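 active means inhibition above about 50% at the single tested dose, limit read from the data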;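 further: plate controls were DMSO wells with enzyme for no effect and DMSO wells lacking enzyme for full effect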
SENP8 block-2 = blocks the human protease SENP8. Q96LD8. purified SENP8, Z-RLRGG-aminoluciferin cleavage, luminescence. inhibition, % at 10 µM. 1.2% of 330,000 active; in the data active means inhibition above about 50%
HSP90 refold inh = HSP90 refolding inhibition in rabbit reticulocyte lysate. luciferase refolding luminescence, 3 h. inhibition, % at 5.6 µM. 0.91% of 290,000 active. AID 1789;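 active means inhibition above the screen-wide mean plus 3 SD, computed separately per campaign, cut at about 16% in these data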;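 further: 0% = DMSO wells and 100% = 60 µM geldanamycin wells; inhibitors lower the luminescence because luciferase stays unfolded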
SENP8 confirm = confirmation of human SENP8 protease inhibitors | shares compounds with SENP7 block | Recombinant SENP8, Z-RLRGG-aminoluciferin luminescence, 60 min | inhibition, % at 12.5 µM | 40% of 6,200 active | AID 488912;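 active means mean inhibition across replicates above about 50%, limit read from the data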
SENP6 confirm = confirmation of human SENP6 protease inhibitors | inhibition, % at 12.5 µM | shares compounds with SENP7 block | recombinant SENP6, Z-RLRGG-aminoluciferin luminescence | 58% of 6,200 active
SENP7 confirm = confirmation of human SENP7 protease inhibitors | inhibition, % at 12.5 µM | recombinant SENP7, Z-RLRGG-aminoluciferin luminescence, 40 min | 69% of 6,200 active | shares compounds with SENP7 block
Casp3 select = inhibits human caspase-3 in SENP selectivity test | shares compounds with SENP7 block | purified caspase-3, Z-DEVD-aminoluciferin luminescence, 60 min | inhibition, % at 12.5 µM | 60% of 6,200 active | AID 488918;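 active means mean inhibition above about 50%, limit read from the data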;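 further: plate controls were enzyme with DMSO for no effect and wells without caspase-3 for full effect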
SENP luc ctr = interferes with luciferase luminescence in SENP counter-screen; shares compounds with SENP7 block; Pre-incubated SENP8/Z-RLRGG-aminoluciferin, luciferase luminescence interference; inhibition, % at 12.5 µM; 39% of 6,200 active; AID 488919;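 active means mean inhibition above about 50% when retested at one dose, limit read from the data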;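 further: plate controls were DMSO wells with completed reaction for no effect and substrate without enzyme for full effect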
* marks the source's active call; other numbers are inactive results; i = inactive; . = no result shown. Compounds with a hit are over-represented: about 2.8% of the library has one in this group of screens.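 How the source made its calls, unless noted: active means mean inhibition above about 50% in the one-dose retest (limit read from the data); inactive means the rest.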

SMILES	SENP7 block	Platelet DG rel	SENP8 block-1	SENP6 inh	SENP8 block-2	HSP90 refold inh	SENP8 confirm	SENP6 confirm	SENP7 confirm	Casp3 select	SENP luc ctr
NC(=O)c1c(NC(=O)c2ccccc2C(=O)O)sc2c1CCCC2	5	-5	1	4	1	-2	.	.	.	.	.
O=C(/C=C/c1ccco1)Nc1ccccc1C(=O)Nc1cccc(C(=O)O)c1	1	17	-14	11	-4	0	.	.	.	.	.
CCOC(=O)c1cc2c(c(CCO)n1)[C@@H](CCO)N(S(=O)(=O)C(C)(C)C)C2	.	.	10	.	.	.	.	.	.	.	.
COc1cc2c(C#N)c(N3CCCCC3)nc(N)c2c(N)n1	41	3	-412	66*	62*	3	25	34	43	6	20
O=C(CN(C(=O)CNC(=O)c1ccco1)c1cccc(F)c1)NC1CCCCC1	6	2	10	-10	0	-5	.	.	.	.	.
COC/C=C/C1=CC2=CC(=O)C(C)(OC(=O)c3cnc4ccccc4n3)C(=O)C2=CN1c1ccc(OC)cc1 (stereo not given)	6	18	-9	7	-4	.	.	.	.	.	.
Cc1ccc(C(=O)Nc2ncc3c(Cl)cccc3n2)cc1	91*	19	4	88*	81*	2	83*	93*	99*	93*	52*
Cc1cccc2c1-c1sc(C(=O)Nc3nccs3)cc1CO2	67*	2	-399	40	-1	0	8	12	20	13	10
CCOc1ccc(CCNC(=O)COC(=O)CSc2ccc(C)cc2)cc1OCC	-15	.	0	1	-9	.	.	.	.	.	.
CC(=O)Nc1ccc(N=Cc2c(O)c(C(=O)Nc3ccccc3)cc3ccccc23)cc1	30	45	.	45	72*	2	21	16	20	14	11
N#Cc1ccccc1Sc1ccccc1C(=O)Nc1ccc2ccccc2c1	4	-4	1	13	6	2	.	.	.	.	.
O=C(CSc1ccc2nnc(-c3ccccn3)n2n1)Nc1ccccc1F	-2	0	-26	-4	4	0	.	.	.	.	.
COc1cc(OC)c2c(-c3cccc(-c4ccc(F)c(Cl)c4)c3)cc(=O)oc2c1	-1	.	-63	.	.	.	.	.	.	.	.
Cc1cccc(-c2cnc(C(O)c3ccc(Cl)cc3C)[nH]2)c1 (stereo not given)	.	.	4	.	.	.	.	.	.	.	.
Cc1ccc2oc(C(=O)Nc3nnc(C)s3)c(C)c2c1	59*	0	-45	37	4	-4	13	12	22	32	6
Cc1ccc(C(=O)Nc2ccc(Cl)cn2)cc1	59*	-3	16	75*	59*	7	48	64*	90*	78*	36
COc1ccc(-c2ccc3oc(-c4ccsc4)cc(=O)c3c2)cn1	70*	.	i	0	22	.	17	16	18	15	1
O=C(Nc1ccccc1)c1ccc(CSc2ncccn2)cc1	91*	-3	16	89*	85*	-1	72*	86*	96*	90*	28
COc1ccc(S(=O)(=O)N2CCC(C(=O)Oc3cccc(C)c3)CC2)cc1OC	0	-4	17	-5	0	-3	.	.	.	.	.
Cc1cccc(Nc2nc(-c3ccc(F)c(C)c3)cs2)n1	55*	0	11	53*	44	5	32	60*	76*	21	19
O=C(C[C@H]1C(=O)N(Cc2ccccc2)C[C@@H]1c1ccc(Br)cc1)Nc1ccc(Br)cc1	.	.	2	.	.	.	.	.	.	.	.
Cc1cccc(/C=N/Nc2nncc3ccccc23)c1	96*	31	5	92*	90*	9	74*	94*	102*	94*	13
O=C1c2ccccc2-c2nnc(-c3ccccc3)cc21	99*	24	37	99*	96*	0	6	38	44	29	10
CCOC(=O)c1ccc(Nc2nc(N)c3cc(OC)c(OC)cc3n2)cc1	97*	9	-286	76*	73*	-3	66*	78*	95*	58*	64*
Cn1c(N)c(S(=O)(=O)NCc2ccc(F)cc2)c(=O)n(C)c1=O	-5	-3	16	15	-3	2	.	.	.	.	.
SMILES	SENP7 block	Platelet DG rel	SENP8 block-1	SENP6 inh	SENP8 block-2	HSP90 refold inh	SENP8 confirm	SENP6 confirm	SENP7 confirm	Casp3 select	SENP luc ctr
O=C1CCN(Cc2ccc(Br)cc2)CCN1[C@H](CO)Cc1ccccc1	-2	-1	26	-13	2	-4	.	.	.	.	.
O=C(N/N=C/c1ccccc1Cl)c1nc2ccc([N+](=O)[O-])cc2c(=O)[nH]1	46	-2	-50	57*	75*	-1	47	53*	48	50*	45
Oc1c(/C=N/Nc2cccc3cccnc23)ccc2ccccc12	15	1	-98	52*	37	0	20	13	12	10	5
C[C@@H]1CN([C@@H](C)CO)C(=O)c2cc(C#Cc3ccccc3)cnc2O[C@H]1CN(C)C(=O)c1ccccc1F	.	.	-19	.	.	.	.	.	.	.	.
CCCCN(C)C(=O)c1cc2cc3ccc(OC)cc3nc2o1	76*	4	-287	80*	65*	-1	72*	71*	92*	85*	24
COc1ccccc1C(=O)Nc1nnc(SCC(=O)Nc2ccc3c(c2)oc2ccccc23)s1	74*	-1	-95	34	22	1	19	-7	12	14	-1
O=C(Cc1ccccc1F)Nc1ccc(SC(F)F)cc1	43	21	19	61*	26	-4	5	2	53*	18	28
O=C1C(C=NCc2ccncc2)=C(O)c2ccccc21	-9	25	8	2	-6	5	.	.	.	.	.
O=[N+]([O-])c1cc([N+](=O)[O-])c(N2CCCCCC2)cc1NCCO	12	-10	32	2	-1	1	.	.	.	.	.
Nc1cccnc1Sc1cccc(Cl)c1	41	0	-32	61*	31	0	10	2	-2	-5	-4
CCOC(=O)C(Oc1ccc(=O)n(-c2ccccc2)n1)C(C)=O (stereo not given)	84*	1	10	-22	-5	-1	7	10	7	4	2

Screens as filed in PubChem BioAssay.
